Results published in the OligoGym collection.

Target: COPS8
Test: pooled miR-30 sensor sort-seq; sequence = guide strand
Settings: shRNA
Further: reference of the scale not given here.

Sequence	sensor-assay potency score (higher = more potent)
TTTTTGAAACTAAAGGCGCTTT	-0.00727
ATTCTTTGTCCTACTGACCAAA	-1.48
TTGTTGCATCTCTAAGTGCTTC	-1.16
TTTTCCAAAGATATCTTGCATT	-0.738
TTACATTTCTACGTTTGTCAGT	-0.228
TTTCTGGGCAGAACCATTCTTG	-0.632
TATGGAGCAAATATAAAGCTAG	-0.121
TTGATGGTTGTATAGATCCCAG	-1.45
TTGCAGATTTTATAGCAGGTGG	-0.905
TAGAAGCTGACCATACACTGGG	0.625
TTCTTTTCCAAAGATATCTTGC	-0.431
TATTTTATCACATAGTAAGGAA	-0.329

Target: COQ3
Test: as above
Settings: shRNA

Sequence	sensor-assay potency score (higher = more potent)
TTAATCTGTAGAGTCCCACTGA	0.477
TACCTGAAACTCTTTATTCTGT	-0.297
TTAATGTTCTCATCCACAGGGT	0.284
TTGAAAACATCAGATATCCAAG	-0.816
AAACAGGAAAAGATCGTCCTGT	0.479
TAGAGCATTCCTACCACTGTTT	-0.0231
TAGTAATGAATAAAGAACCACC	-0.744
TTCTTCACATAAACCGCCGAGG	-1.27
TTAGCTTGGAGCTCTTCTGTTT	-0.684
TATGGTTCTGTATTCATTGAAA	-1.12
TAACACTTGACAGCAGCACTGT	-0.0361
TAGGATTTGAACCATATGGTTC	-0.787

Target: COQ9
Test: as above
Settings: shRNA

Sequence	sensor-assay potency score (higher = more potent)
ATCATCACCAGCTCTGTTGTGT	-0.201
TTGTGTTGTAGATGGCAGCCAG	-0.498
TTTTCAATCACACAGTTGCAGT	-1.24
TATTAGGAACTGAAGAAGCAGC	-1.33
TTCATTGCATCATTAACCCGGT	0.189
TCCTCTTCTAGCACACGTGTGA	-0.72
TATTAGCTCACTGCCATCCTTC	-0.456
TAGTCCTCCTCCTCCTCGCCGC	-1.01
TTTCAAAGCTCTTTCAATCTGT	0.272
TCTAGCACACGTGTGAGCCGGG	0.25
TTGGTCTGGTATTAGGAACTGA	-0.609
TTCTGCTCATCTGAAGACCTTA	-0.0401

Target: CORIN
Test: as above
Settings: shRNA

Sequence	sensor-assay potency score (higher = more potent)
TTAAACATGTAAATTATCTTGG	0.389
TAAAATTGCAGGTAGTATCTAT	0.492
TTGATTGTCTGAATTTTCCTCT	0.641
